According to PubChem BioAssay AID493027 (The Scripps Research Institute Molecular Screening Center, 2011):
About 45 (2%) of roughly 2,000 compounds were called active.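 How the source made its calls: active means inhibition above the screen-wide mean inhibition plus 3 SD (cut at about 44% in these data); inactive means the rest.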 The entries come from a sample that favours actives as a whole.

These compounds were tested against Perilipin-1 (Homo sapiens) + 1-acylglycerol-3-phosphate O-acyltransferase ABHD5 (Homo sapiens) (UniProt O60240+Q8WTS1) (assay: blockers of ABHD5 binding to perilipin-1 – cell lysate, split luciferase complementation, luminescence, NIH validation set, pilot screen (AID 493027;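 further: 0% = DMSO wells with the 100% control not disclosed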)). Conditions: split G. princeps luciferase complementation, 4 h; at 7.9 µM, stronger effect = higher value.
Chain of Perilipin-1 (Homo sapiens) + 1-acylglycerol-3-phosphate O-acyltransferase ABHD5 (Homo sapiens) (O60240 whole entry, looked up): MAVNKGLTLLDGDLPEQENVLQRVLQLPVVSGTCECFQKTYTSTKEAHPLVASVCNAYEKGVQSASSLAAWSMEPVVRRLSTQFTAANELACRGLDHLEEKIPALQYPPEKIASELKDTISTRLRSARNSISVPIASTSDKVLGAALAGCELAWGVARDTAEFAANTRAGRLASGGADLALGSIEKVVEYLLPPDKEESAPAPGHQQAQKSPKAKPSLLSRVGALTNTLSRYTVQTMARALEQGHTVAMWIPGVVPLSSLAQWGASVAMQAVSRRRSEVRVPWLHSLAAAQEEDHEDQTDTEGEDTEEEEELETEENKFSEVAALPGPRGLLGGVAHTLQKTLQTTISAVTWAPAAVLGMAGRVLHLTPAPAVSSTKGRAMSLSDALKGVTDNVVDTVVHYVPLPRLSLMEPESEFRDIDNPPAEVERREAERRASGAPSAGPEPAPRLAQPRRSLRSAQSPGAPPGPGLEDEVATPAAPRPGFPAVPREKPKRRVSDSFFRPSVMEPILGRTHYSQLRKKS
Chain of Perilipin-1 (Homo sapiens) + 1-acylglycerol-3-phosphate O-acyltransferase ABHD5 (Homo sapiens) (Q8WTS1 whole entry, looked up): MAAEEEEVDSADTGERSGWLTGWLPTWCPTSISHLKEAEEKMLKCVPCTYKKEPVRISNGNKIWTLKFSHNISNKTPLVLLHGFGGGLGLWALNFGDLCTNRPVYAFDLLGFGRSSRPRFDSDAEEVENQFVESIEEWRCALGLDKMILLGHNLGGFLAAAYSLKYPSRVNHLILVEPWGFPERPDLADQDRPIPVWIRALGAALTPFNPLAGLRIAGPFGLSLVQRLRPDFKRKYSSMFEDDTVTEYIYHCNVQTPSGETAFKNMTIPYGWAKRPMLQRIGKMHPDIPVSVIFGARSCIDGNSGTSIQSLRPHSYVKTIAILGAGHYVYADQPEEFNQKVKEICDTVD

inhibition, active:
CCCCC/C=C\C[C@H](O)/C=C/c1cccc(C[C@H](O)CCCCO)n1 57.6%, O=C(Nc1ccc(Oc2c(F)c(F)c(F)c(F)c2F)cc1)OC1CCN2Cc3ccccc3N=C12 (stereo not drawn) 71.9%, COc1ccccc1C(=O)Oc1ccc2c(c1)O/C(=C\c1ccncc1)C2=O 45.6%, O=C1C=CC(=O)C(C2=C3C(=O)N(CCc4ccccc4)CC(=O)N3CCC2)=C1 68.9%, CC1(C)c2ccccc2N2CC(=O)NC21/C=C/c1ccco1 (stereo not drawn) 47.4%, CC1=CC(=O)c2ccccc2C1=O 44.4%, Nc1cc(-c2ccncc2)c[nH]c1=O 49%, CSCCC(NC(=O)OC(C)(C)C)C(=O)Oc1ccc2c(=O)c(-c3ccc4c(c3)OCCO4)coc2c1 (stereo not drawn) 67.4%, COc1ccc(C(=O)/C=C/c2cc(C(=O)O)cc3c2OCOC3)c(O)c1 67.3%, O=C(/C=C/c1ccc2c(c1)OCO2)c1ccccn1 51.3%

inhibition, inactive:
CCCN1CCC(NC(=O)Nc2ccc(Br)cc2)CC1 -9.54%, COc1cc2c3c(c1)C(C)CC(C)(C)N3C(=O)C2=O (stereo not drawn) 6.69%, COc1ccc(-c2nc(NC(C)=O)sc2-c2ccc(OC)cc2)cc1 11.4%, CN=C1c2cc3cc(OC)ccc3n2CCN1C 3.44%, CC(C)CCC1(CCNC(C)c2cccs2)CCOC(C)(C)C1 (stereo not drawn) -4.9%, COc1ccc2c(c1)CC[C@@H]1[C@@H]2CC[C@]2(C)C(=O)CC[C@@H]12 -10.8%, COC(=O)c1ccc(=O)n(Cc2ccco2)c1 12.2%, O=C1c2ccccc2C2(c3ccccc3)NCCN12 (stereo not drawn) 0.96%, COc1ccc2oc(=O)c(C(=O)Nc3ccccc3-c3ccccc3)cc2c1 -7.96%, C[C@H]([C@@H](N)C(=O)N[C@@H](C(=O)O)[C@@H]1O[C@H](n2ccc(=O)[nH]c2=O)[C@@H](O)[C@H]1O)[C@@H](O)c1ccc(O)cn1 8.07%, O=c1c2ccccc2nnn1Cc1cccc2ccccc12 7.22%, O=C1C(Cc2c[nH]c3ccccc23)NC(=S)N1Cc1ccccc1 (stereo not drawn) -4.43%, COc1ccc(C(=O)COc2ccc(F)cc2)c(O)c1 -7.26%, CCOC(=O)C1CCCN(Cc2nc(Cc3cccc(F)c3)no2)C1 (stereo not drawn) -4.38%, COc1ccc(CCNC(=O)c2ccc(Cl)cc2)cc1OC -5.87%, COc1cc(/C=C(\C#N)C(=O)N2CCc3ccccc32)ccc1O 42.5%, COc1cc(/C=C/C(=O)O)cc(S(=O)(=O)NCCCO)c1OC -7.07%, CCN1C(=O)C(CC(=O)Nc2ccc(F)cc2)N(Cc2ccco2)C1=S (stereo not drawn) 10.9%, O=C(NCCN1CCCCC1)c1c(O)c2ccccc2[nH]c1=O -2.32%, COc1ccc(-c2nc3c(=O)n(C)c(=O)[nH]c3n2CCc2ccccc2)cc1 -1.13%, O=C(O)CCn1cnc2ccccc2c1=O 3.53%, Fc1ccc(-n2cc(CNCCc3ccccn3)c(-c3ccccc3Cl)n2)cc1 1.9%, COc1ccc2oc(=O)c(C(=O)N3CCN(c4ccccc4)CC3)cc2c1 9.05%, NS(=O)(=O)c1ccc(CNC(=O)c2cc(-c3ccccc3)nc3ccccc23)cc1 10.2%, CC(C)(C)OC(=O)N1CC(O)CC1C(=O)OCC(=O)c1ccc(Cl)cc1 (stereo not drawn) -9.04%, COc1ccc(-c2c(NC(=O)c3ccco3)n(C)c3ccccc3c2=O)cc1 -10.8%, Cc1nc(N)nc2c1CCCC2 -5.16%, CC1(C)CC(O)(CNCc2ccc3c(c2)OCO3)CCO1 (stereo not drawn) -11.9%, COc1cc(C2C(C(C)=O)=C(O)C(=O)N2c2ccc(C)cc2)ccc1O (stereo not drawn) -3.68%, COc1ccc(NC(=O)C2C(=O)N(CCO)C3(C)CC2c2ccccc2O3)cc1 (stereo not drawn) -10.9%, O=P(O)(O)CP(=O)(O)O -4.16%, CC(=O)/C=C/c1ccc(C)o1 18.2%, O=C(/C=C/c1ccc2c(c1)OCCCO2)c1ccc2ccccc2c1O 17.8%, CN1[C@@H]2CC[C@H]1CC(OC(=O)C(CO)c1ccccc1)C2 (stereo partly drawn) -16.1%, COc1cccc(OC2OC3COC(C)(C)OC3C(O)C2NC(C)=O)c1 (stereo not drawn) -10.2%, CC(=O)NCCCCCCNC(C)=O 3.05%, CC1(C)CC(=O)c2cc(O)ccc2O1 -2.35%, N/C(=N\OS(=O)(=O)c1ccc2ccccc2c1)c1cccnc1 0.01%, CC(C)=CCC/C(C)=C/CC/C(C)=C/CC/C(C)=C/CC1=C(C)C(=O)c2ccccc2C1=O 18.4%, C[C@H](NC(=O)Nc1ccccc1F)C(=O)O -0.07%, CCCCc1oc2ccccc2c1C(=O)c1cc(I)c(OCCN(CC)CC)c(I)c1 -6.98%, O=C(O)c1cc2cc(Cl)cc(Cl)c2oc1=O 1.22%, CCOc1cccc(N2C(=O)CC(N(CCc3ccc(OC)c(OC)c3)C(=O)CC)C2=O)c1 (stereo not drawn) -6.24%, COc1cc2c(cc1OC)/C(=C/c1ccc(Cl)cc1)C(=O)OC2 27.4%, CCC(C)NCCOc1ccccc1C (stereo not drawn) -6.76%, COC(=O)c1cc(=O)c2ccc(OC)cc2o1 -10.3%, Cn1cc(C2N3CC4(C)CN2CC(C)(C3)C4=O)c2ccccc21 (stereo not drawn) -7.09%, Cc1cccc(OCC(=O)Nc2ccc(C(=O)NCC(C)C)cc2)c1 -6.6%, COc1ccc(C(=O)Nc2ccc(OC)c([N+](=O)[O-])c2)cc1Br 0.74%, O=C(O)CCSc1nc2ccccc2s1 0.7%, CC(C)C12CN3CC(C(C)C)(CN(C1)C3c1ccccc1)C2O (stereo not drawn) -10.6%, COc1cccc(OCc2cc(C3Nc4ccccc4C(=O)N3Cc3ccco3)ccc2OC)c1 (stereo not drawn) 42.9%, Nc1ccc(S(N)(=O)=O)cc1N 1.88%
